In the library only some 3.2% were active in any assay of this set; here they are far more common.
DNA Pol III inh: qHTS Assay for Inhibitors of DNA Polymerase III Holoenzyme System; 71,000 compounds, 0.25% hits; AID 603, 2007; reconstituted DNA polymerase III holoenzyme replication, biochemical; Potency, µM (titrated, usually from 57.1 µM), for the others: top-dose activity change, negative = inhibition; also: potency is read from the fitted curve at half-maximal effect; % is scaled to controls: 0 for no effect and ±100 for the full control effect
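Reconstituted *E. coli* holoenzyme (0.35 nM Pol III, 1 nM beta, 154 nM SSB, 2 nM primase) was preincubated with compound for 15 min at RT. Synthesis on 1.4 nM ssM13Gori ran 35 min, then was stopped with PicoGreen/EDTA and read as dsDNA fluorescence.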
BRCT PPI green: qHTS Assay for Inhibitors of BRCT-Phosphoprotein Interaction (Green Fluorophore); Breast cancer type 1 susceptibility protein (Homo sapiens), P38398; BRCA1 BRCT-phosphopeptide binding, green fluorescence polarization; Potency, µM (highest dose often 76.9 µM), for inactives: at the highest dose activity change, negative = inhibition, hits mostly inhibitors; 75,000 compounds, 0.05% hits;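 also: potency is read from the fitted curve at half-maximal effect; plate controls were peptide without protein for full effect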
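Fluorescence polarization: His-tagged BRCT (~35 kDa BRCA1 C-terminus, 250 nM) bound to 100 nM fluorescein-labeled phosphorylated 10-aa BACH1 peptide, pH 7.3 phosphate buffer with DTT and Tween 20. Compounds incubated 12 min at room temperature; inhibition read as lowered polarization.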
BRCT inh red: qHTS Assay for Inhibitors of BRCT-Phosphoprotein Interaction (Red Fluorophore) | 75,000 compounds, 0.03% hits | AID 892, 2007 | Breast cancer type 1 susceptibility protein (Homo sapiens), P38398 | Potency, µM (top dose mostly 76.9 µM), for inactives: at the highest dose activity change, negative = inhibition, most hits filed as inhibitors | BRCT-phosphopeptide binding, red fluorescence polarization; also: % is scaled to controls: 0 for no effect and ±100 for the full control effect
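Rhodamine-labelled pBACH1 10-mer (100 nM) bound to BRCT domain (100 nM) at pH 7.3; compounds incubated 12 min room temperature, polarization read. Free peptide defines full inhibition; unlabelled decapeptide titrated as control.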
TsaE inh: qHTS Assay for Inhibitors of YjeE. tRNA threonylcarbamoyladenosine biosynthesis protein TsaE (Escherichia coli (strain …. purified YjeE enzyme, qHTS inhibition assay. Potency, µM. 71,000 compounds, 0.05% hits
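Purified YjeE (10 uM) with BODIPY Texas Red-labeled ADP probe (2 uM); compounds pin-transferred, 15 min at room temperature. Binding inhibition read as decreased fluorescence polarization; ADP titration as control.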
TSHR agonist: qHTS Assay for Agonists of the Thyroid Stimulating Hormone Receptor | Thyrotropin receptor (Homo sapiens), P16473 | HEK293-CNG-TSHR cells (CNG channel as cAMP sensor), membrane potential dye, cAMP | Potency, µM (doses to about 57.1 µM), inactives show at the top dose activation, most hits filed as activators | 73,000 compounds, 0.48% hits; active = well fitted activation curve with a large enough effect in the main read-out, with a control signal flat, not every such curve was filed as active; inconclusive = small, poorly fitted or top-dose-only effect, or a change in a side signal; inactive = no such curve, though single readings can be large or run the other way; % of control where 0% means no effect;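 also: the control signal comes from parental cells without the receptor; potency is read from the fitted curve at half-maximal effect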
Target sequence (P16473 whole entry, looked up): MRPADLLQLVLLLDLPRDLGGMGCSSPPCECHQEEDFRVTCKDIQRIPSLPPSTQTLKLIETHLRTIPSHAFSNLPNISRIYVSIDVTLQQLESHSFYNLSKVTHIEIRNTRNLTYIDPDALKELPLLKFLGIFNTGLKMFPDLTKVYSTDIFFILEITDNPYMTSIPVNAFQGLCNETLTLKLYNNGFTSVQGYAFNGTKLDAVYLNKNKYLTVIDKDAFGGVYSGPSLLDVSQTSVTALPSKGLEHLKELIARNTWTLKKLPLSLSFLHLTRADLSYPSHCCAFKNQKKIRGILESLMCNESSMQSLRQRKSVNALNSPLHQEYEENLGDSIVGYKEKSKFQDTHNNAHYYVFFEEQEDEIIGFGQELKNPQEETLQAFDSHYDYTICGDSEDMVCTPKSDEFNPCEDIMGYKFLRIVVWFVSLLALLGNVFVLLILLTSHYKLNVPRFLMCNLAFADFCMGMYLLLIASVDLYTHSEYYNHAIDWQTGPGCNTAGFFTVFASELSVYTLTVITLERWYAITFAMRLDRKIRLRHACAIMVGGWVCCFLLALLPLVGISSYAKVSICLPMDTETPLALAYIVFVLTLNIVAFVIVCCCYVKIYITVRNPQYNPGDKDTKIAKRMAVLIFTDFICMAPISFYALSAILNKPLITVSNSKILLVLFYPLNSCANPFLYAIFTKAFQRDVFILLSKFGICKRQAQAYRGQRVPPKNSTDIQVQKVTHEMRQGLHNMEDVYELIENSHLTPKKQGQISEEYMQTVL
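HEK 293 cells stably expressing TSHR and a modified CNG channel, with CNG-only parental cells as counterscreen, were preloaded 60 min at room temperature with membrane potential dye containing 100 uM RO 20-1724. Compound exposure was 30 min, and depolarization was read as fluorescence at 590 nm.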
HEK293 cAMP ctrl: qHTS Assay for Agonists of the Thyroid Stimulating Hormone Receptor: Activators of Intracellular cAMP Concentrations in Parental HEK 293; parental HEK293 CNG cAMP sensor, membrane potential fluorescence; Potency, µM (doses to about 57.1 µM), inactives show at the top dose activation, actives largely listed as activators; 73,000 compounds, 2.5% hits; also: potency is read from the fitted curve at half-maximal effect; % of control where 0% means no effect; nearly all actives have a fitted effect of over 55% in size
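Counterscreen for endogenous-receptor signalling: CNG-channel HEK 293 cells report cAMP rise by membrane depolarization. After 60 min dye equilibration with 100 uM RO 20-1724, compounds incubated 30 min before bottom-read fluorescence at 590 nm.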
* marks the source's active call; other numbers are inactive results; i = inactive; ? = inconclusive; . = not tested or not shown; [ ] = dose if it differs, or a comment. Unless noted, calls follow the shape of the dose curve; as a rule, active = well fitted curve in the direction sought with a large enough effect; inconclusive = small, poorly fitted or top-dose-only effect, or another doubt; inactive = no such curve, though single readings can be large; an effect the other way counts as inactive or inconclusive.

SMILES | DNA Pol III inh | BRCT PPI green | BRCT inh red | TsaE inh | TSHR agonist | HEK293 cAMP ctrl
COCCn1c(=O)c(C)nc2cnc(OCc3ccccc3)nc21 | -4% | -2% | -1% | i | ? | 3.2µM*
CCOC(=O)C1CCCN(C(=O)c2cnn3c(C(F)F)cc(-c4ccc(C)cc4)nc23)C1 (configuration not stated) | -1% | 1% | -2% | i | ? | 7.9µM*
N#Cc1c(NC(=O)CSC2=NCCS2)sc2c1CCCC2 | -4% | 2% | 1% | i | ? | ?
NC(=Nc1ccccc1)NC(=O)c1nc(Cl)c(N)nc1N | -1% | -1% | -2% | i | 8% | 7%
COc1ccccc1-c1oc2ccccc2c(=O)c1OC | -7% | -1% | -1% | i | ? | 32µM*
O=C(NC1CCCCC1)C(c1ccc(F)cc1)N(Cc1ccco1)C(=O)Cn1nnc2ccccc21 (configuration not stated) | -4% | -1% | 0% | i | ? | 16µM*
COc1ccc(S(=O)(=O)N(CC(=O)Nc2ccc3c(c2)OCO3)c2ccccc2OC)cc1 | -1% | 2% | 0% | i | 6.3µM* | 27%
Fc1ccc(-c2nnc(-c3ccc(Cl)cc3)o2)cc1 | -3% | -4% | -2% | i | ? | ?
Cc1ccnc(N2CCC(C(=O)Nc3cccc(C(F)(F)F)c3)CC2)n1 | -5% | 1% | -2% | i | ? | 20µM*
CCOC(=O)c1cc(C)n(CCc2ccccc2)c1C | -3% | 0% | 0% | i | ? | 25µM*
C[C@H]1C[C@@H]2[C@H]3CCC4=CC(=O)C=C[C@@]4(C)[C@]3(Cl)[C@@H](Cl)C[C@]2(C)[C@]1(O)C(=O)COP(=O)(O)O | 2%[11.4 µM] | . | . | i | 0%[11.4 µM] | 6%[11.4 µM]
COc1ccc(Oc2ncc3nc(-c4ccc(F)cc4)c(=O)n(CCC#N)c3n2)cc1 | 16% | -1% | -1% | i | -3% | -16%
CCOc1nc(-c2ccc(OC)cc2)ccc1-c1noc(C)n1 | -3% | 2% | 0% | i | 14% | 25%
COC(=O)CSc1ncc(C#N)c(N)n1 | -6% | -1% | -1% | i | -1% | -3%
CN1CCCC2(CCN(C(=O)c3cc(C(F)(F)F)cc(C(F)(F)F)c3)CC2)C1 | 4% | 0% | -4% | i | ? | ?
O=C(C[C@@H](c1ccccc1)N1CCCCC1)c1ccccc1 | -5%[11.4 µM] | -1%[15.4 µM] | -1%[15.4 µM] | i | 0%[11.4 µM] | 12%[11.4 µM]
C=CC1=C(C)C2=Cc3c(C=C)c(C)c4[n]3[Sn+2][n]3c(c(C)c(CCC(=O)O)c3=CC3=NC(=C4)C(C)=C3CCC(=O)O)=CC1=N2 | 40µM* | -10% | ? | 79µM* | 2% | 2%
O=C(NCC(=O)N(Cc1ccc(F)cc1)C(C(=O)NC1CCCC1)c1ccco1)c1ccco1 (configuration not stated) | -4% | -2% | -2% | i | ? | 16µM*
O=C(c1ccco1)N1CCCC(c2nc(-c3ccc(S(=O)(=O)NCc4ccccc4)cc3)no2)C1 (configuration not stated) | 0% | 2% | 0% | i | ? | 25µM*
Cc1ccccc1Cn1c(-c2cncs2)nc2ccccc21 | -7% | -2% | 0% | i | ? | 32µM*
Nc1cccc(S(=O)(=O)O)c1 | 2% | 0% | 0% | i | ? | 8%
C/C=C(/C)C#N | -2% | 3% | 1% | i | -5% | -19%
Cc1ccc(-c2cc(C(=O)N3CCOCC3)c3ccccc3n2)cc1 | 1% | 0% | -1% | i | 25µM* | 6%
Cc1ccc2c(c1)N(CC(=O)N(Cc1ccc3c(c1)OCO3)CC1CCCO1)C(=O)C(C)O2 (configuration not stated) | -1% | -1% | 2% | i | ? | 20µM*
CCC(C)(C)n1nnnc1CN(Cc1cc2cc(OC)ccc2[nH]c1=O)C1CCCC1 | -1% | 0% | -4% | i | ? | 20µM*
SMILES | DNA Pol III inh | BRCT PPI green | BRCT inh red | TsaE inh | TSHR agonist | HEK293 cAMP ctrl
CCOC(=O)c1sc(NC(=O)CN2CCCC2)c(C(=O)OCC)c1C | -7% | -1% | -1% | i | 24% | 25%
Fc1ccc(CSc2nnc(-c3cnccn3)n2Cc2ccco2)cc1 | -8% | 2% | 0% | i | 13% | 10%
COc1ccccc1-c1nccc(N2CCN(C)CC2)n1 | -4% | -1% | -1% | i | 26% | 28%
CCN(CC)COC(=S)S | 8%[11.4 µM] | 1%[15.4 µM] | 1%[15.4 µM] | i | -6%[11.4 µM] | 2%[11.4 µM]
CCC(=O)Nc1nonc1-c1nc2ccccc2n1N(C(=O)CC)C(=O)CC | -4% | 1% | -1% | i | 6%[11.4 µM] | 9%
CSc1nnc2c3ccccc3n(Cc3ccccc3)c2n1 | 0% | -3% | 1% | i | ? | 20µM*
NC(N)=NC(N)=Nc1c(F)c(F)c(F)c(F)c1F | -8%[11.4 µM] | 0%[15.4 µM] | 0%[15.4 µM] | i | -1%[11.4 µM] | 15%[11.4 µM]
Clc1ccc(OCc2nn3c(-c4ccncc4)nnc3s2)cc1 | -4% | -3% | 0% | i | ? | 32µM*
COc1ccc(S(=O)(=O)NCCSc2ccc(C)cc2)cc1OC | -1% | -1% | -2% | i | ? | ?
C[C@@H]1C=C[C@](Cc2ccccc2)(C(=O)O)N1C(=O)c1ccccc1 | -1% | -1% | 0% | i | 4% | 14%
CCOc1ccc2nc(-c3ccccc3)[nH]c2c1 | -2% | -5% | -1% | i | ? | 16µM*
COC(=O)[C@@]1(Cc2ccc(F)cc2)[C@H]2c3cc(C(=O)N4CCCC4)n(Cc4ccc(S(C)(=O)=O)cc4)c3C[C@H]2CN1C(=O)c1ccccc1 | 11% | 5% | -3% | i | ? | 16µM*
O=C(C1Cc2ccccc2CN1S(=O)(=O)c1ccc(F)cc1)N1CCCCCC1 (configuration not stated) | -5% | -2% | 0% | i | ? | ?
